Measured values: PubChem BioAssay
The source made the active and inactive calls.

Tests used:
[1] = test system: Human papillomavirus type 1a protein E7 (residues 44-93); test: small molecules binding HPV E7 44-93 – biochemical, small-molecule microarray, residues 44-93, 635 nm fluorescence, primary screen (AID 1108); conditions: fluorescence 635 nm, higher = more signal;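 also: E7 fragment applied at 1 µg/mL in TBST for 1 h at 4 C; score combines spot fluorescence with its signal to noise ratio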
[2] = hepatitis C replication reporter changes, two-sided – Huh7 cells, luciferase reporter, HCV replication inhibitor project, primary screen (AID 1109); conditions: Huh7 HCV replicon luciferase reporter, 48 h; higher = more signal;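 also: huh7 hepatoma cells harbouring a luciferase neomycin HCV replicon reporter; luciferase luminescence as measure of HCV replicon replication; test concentration not given here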
[3] = target: Left-right determination factor 2 (Homo sapiens) (UniProt O00292); test: small molecules binding LEFTY2 protein – biochemical, small-molecule microarray, 635 nm fluorescence scan, primary screen (AID 1110); conditions: higher = more signal
[4] = target: Calmodulin-1 (Homo sapiens) (UniProt P0DP23); test: small molecules binding calmodulin-1 with EGTA – biochemical, small-molecule microarray, Cy5-labelled CALM1, profiling panel (AID 1111); conditions: Cy5-CALM1 binding fluorescence, higher = more signal;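 also: labelled calmodulin applied in Tris saline Tween buffer holding calcium plus EGTA and DTT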
[5] = target: Calmodulin-1 (Homo sapiens) (UniProt P0DP23); test: small molecules binding Ca-loaded calmodulin-1 – biochemical, small-molecule microarray, Cy5-labelled CALM1, plus calcium, artefact control for SMM control-protein annotation, profiling panel (AID 1112); conditions: Cy5-CALM1 binding fluorescence, higher = more signal;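 also: score merges spot fluorescence with signal to noise from triplicate slides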
[6] = probe aWnt5a binding to arrayed compounds – biochemical, biotinylated probe, 635/667 nm fluorescence, primary screen (AID 1113); conditions: small-molecule microarray, higher = more signal;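 also: score merges 667 nm fluorescence intensity with signal-to-noise per printed feature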
[7] = probe aShh binding to arrayed compounds – biochemical, biotinylated probe, 635/667 nm fluorescence, primary screen (AID 1114); conditions: small-molecule microarray, higher = more signal;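 also: probe is biotin-labelled aShh protein from a stem cell growth factor screen; measures binding of labelled protein to compounds printed on the slide; score merges feature fluorescence at 667 nm with signal-to-noise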
[8] = probe aNog binding to arrayed compounds – biochemical, biotinylated probe, 635/667 nm fluorescence, primary screen (AID 1115); conditions: small-molecule microarray, higher = more signal;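 also: probe is biotinylated aNog protein used at 0.15 µg/mL for 1 h at 4 C; z-score combines 667 nm fluorescence of each spot with its signal to noise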
[9] = target: Torsin-1A-interacting protein 1 (Homo sapiens) (UniProt Q5JTV8); test: compound microarray binding of lysate hLAP1 – cell lysate, small-molecule microarray, COS7 lysate, 635/667 nm fluorescence, primary screen (AID 1116); conditions: 635 nm fluorescence, higher = more signal
[10] = target: Alpha-bungarotoxin (Bungarus multicinctus) (UniProt P60615); test: compounds binding labelled alpha-BTX control protein – biochemical, small-molecule microarray, Alexa647 label, 635/667 nm fluorescence, artefact control for SMM control protein annotation, profiling panel (AID 1117); conditions: alpha-BTX-A647 binding fluorescence, higher = more signal
Albumin (Bos taurus) = Albumin (Bos taurus) (UniProt P02769); test: compounds binding labelled BSA control protein – biochemical, small-molecule microarray, Alexa647 label, 635/667 nm fluorescence, artefact control for SMM control protein annotation, profiling panel (AID 1118); conditions: BSA-A647 binding, fluorescence 635 nm, higher = more signal;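 also: score merges 667 nm emission intensity and signal-to-noise per printed compound spot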
[11] = probe aXIP binding to arrayed compounds – biochemical, NeuroSMM set, 635/667 nm fluorescence, primary screen (AID 1119); conditions: small-molecule microarray, higher = more signal, called active from +8 up or from −8 down;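 also: probe is the protein aXip251-270 applied at 1 µg/mL to compound-printed slides; binding of probe to printed compounds measured as 667 nm fluorescence plus signal to noise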
[12] = probe aNOTCH3 binding on compound microarray – biochemical, small-molecule microarray, 635/667 nm fluorescence, primary screen (AID 1120); conditions: higher = more signal;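 also: probe is a biotin-tagged antibody raised against NOTCH3 rather than NOTCH3 protein; score merges spot fluorescence near 667 nm with spot signal to noise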
[13] = probe aNOTCH2 binding on compound microarray – biochemical, small-molecule microarray, 635/667 nm fluorescence, primary screen (AID 1121); conditions: higher = more signal;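 also: score merges feature fluorescence read at 667 nm with its signal to noise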
[14] = target: Carbonic anhydrase 2 (Homo sapiens) (UniProt P00918); test: compounds binding carbonic anhydrase 2 – biochemical, small-molecule microarray, Alexa647-labelled CAII, profiling panel (AID 1122); conditions: CAII-A647 binding fluorescence, higher = more signal
[15] = COS7 lysate on small-molecule microarray, probe aHis, 635 nm (AID 1123); conditions: COS7 cell lysate, fluorescence, higher = more signal;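 also: z-score combines 667nm fluorescence intensity with signal-to-noise per printed compound spot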
[16] = probe aLAP1 signal on lysate-treated microarray – cell lysate, small-molecule microarray, COS7 lysate, primary screen (AID 1124); conditions: probe aLAP1, fluorescence, higher = more signal;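 also: lysate comes from COS7 cells expressing LAP1 and is applied at 0.3 µg/mL; score merges spot fluorescence near 667 nm with signal-to-noise over triplicate slides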
Sam68 (KHDRBS1) = test: compounds binding KHDRBS1 protein – biochemical, small-molecule microarray, 635 nm fluorescence, primary screen (AID 1125); conditions: higher = more signal;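 also: score merges 667 nm channel intensity with signal to noise over triplicate slides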
[17] = test system: Chordin-like protein 2 (CHRDL2); test: compounds binding chordin-like 2 – biochemical, small-molecule microarray, 635 nm fluorescence, primary screen (AID 1126); conditions: fluorescence 635 nm, higher = more signal;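 also: printed compound slides probed with Chrdl2 protein at 4 µg/mL for 1 h at 4 C; score merges 667 nm emission intensity with signal to noise over three replicate slides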
[18] = target: Concanavalin-A (Canavalia ensiformis) (UniProt P02866); test: compounds binding concanavalin A lectin – biochemical, small-molecule microarray, Alexa647 label, 635 nm, artefact control for SMM control protein annotation, primary screen (AID 1127); conditions: ConA-A647 binding fluorescence, higher = more signal;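 also: z combines 667 nm emission intensity with signal-to-noise across three replicate slides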
Chain of Concanavalin-A (Canavalia ensiformis) (P02866 whole entry, looked up): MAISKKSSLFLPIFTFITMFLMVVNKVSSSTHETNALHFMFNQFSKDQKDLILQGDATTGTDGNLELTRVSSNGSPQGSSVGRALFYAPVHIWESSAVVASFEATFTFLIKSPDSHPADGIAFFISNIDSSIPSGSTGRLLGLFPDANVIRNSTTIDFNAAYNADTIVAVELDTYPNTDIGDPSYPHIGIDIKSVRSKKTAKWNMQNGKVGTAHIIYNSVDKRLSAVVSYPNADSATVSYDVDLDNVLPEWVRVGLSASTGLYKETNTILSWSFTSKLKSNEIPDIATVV

Chain of Left-right determination factor 2 (Homo sapiens) (O00292 whole entry, looked up): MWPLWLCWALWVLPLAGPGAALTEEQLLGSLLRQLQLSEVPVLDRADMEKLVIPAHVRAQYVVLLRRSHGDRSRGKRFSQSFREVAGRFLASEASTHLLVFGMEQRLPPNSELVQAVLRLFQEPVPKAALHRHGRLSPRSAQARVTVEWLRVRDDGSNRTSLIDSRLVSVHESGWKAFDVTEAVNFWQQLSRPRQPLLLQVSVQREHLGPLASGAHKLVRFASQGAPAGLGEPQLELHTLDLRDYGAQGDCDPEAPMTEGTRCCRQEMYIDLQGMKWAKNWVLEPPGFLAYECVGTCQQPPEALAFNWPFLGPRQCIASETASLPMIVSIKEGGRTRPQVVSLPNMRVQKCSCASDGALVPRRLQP
Chain of Albumin (Bos taurus) (P02769 whole entry, looked up): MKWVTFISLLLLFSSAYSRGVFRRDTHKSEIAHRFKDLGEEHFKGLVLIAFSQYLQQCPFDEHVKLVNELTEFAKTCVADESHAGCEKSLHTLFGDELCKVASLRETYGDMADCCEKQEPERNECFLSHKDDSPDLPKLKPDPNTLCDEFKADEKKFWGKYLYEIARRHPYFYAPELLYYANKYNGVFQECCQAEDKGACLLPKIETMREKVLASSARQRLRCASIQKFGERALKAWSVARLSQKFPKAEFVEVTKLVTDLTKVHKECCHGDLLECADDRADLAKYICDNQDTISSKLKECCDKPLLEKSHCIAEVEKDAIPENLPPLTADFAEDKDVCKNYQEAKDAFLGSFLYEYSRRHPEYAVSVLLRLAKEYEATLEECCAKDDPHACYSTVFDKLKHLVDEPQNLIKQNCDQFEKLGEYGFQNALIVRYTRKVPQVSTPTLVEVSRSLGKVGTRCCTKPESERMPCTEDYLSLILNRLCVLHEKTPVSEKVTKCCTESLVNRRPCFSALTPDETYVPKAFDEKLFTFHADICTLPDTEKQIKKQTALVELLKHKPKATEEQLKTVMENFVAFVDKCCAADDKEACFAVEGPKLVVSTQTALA
Chain of Alpha-bungarotoxin (Bungarus multicinctus) (P60615 whole entry, looked up): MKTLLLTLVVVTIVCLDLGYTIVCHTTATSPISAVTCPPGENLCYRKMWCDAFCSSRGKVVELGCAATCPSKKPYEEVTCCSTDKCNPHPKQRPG
Chain of Torsin-1A-interacting protein 1 (Homo sapiens) (Q5JTV8 whole entry, looked up): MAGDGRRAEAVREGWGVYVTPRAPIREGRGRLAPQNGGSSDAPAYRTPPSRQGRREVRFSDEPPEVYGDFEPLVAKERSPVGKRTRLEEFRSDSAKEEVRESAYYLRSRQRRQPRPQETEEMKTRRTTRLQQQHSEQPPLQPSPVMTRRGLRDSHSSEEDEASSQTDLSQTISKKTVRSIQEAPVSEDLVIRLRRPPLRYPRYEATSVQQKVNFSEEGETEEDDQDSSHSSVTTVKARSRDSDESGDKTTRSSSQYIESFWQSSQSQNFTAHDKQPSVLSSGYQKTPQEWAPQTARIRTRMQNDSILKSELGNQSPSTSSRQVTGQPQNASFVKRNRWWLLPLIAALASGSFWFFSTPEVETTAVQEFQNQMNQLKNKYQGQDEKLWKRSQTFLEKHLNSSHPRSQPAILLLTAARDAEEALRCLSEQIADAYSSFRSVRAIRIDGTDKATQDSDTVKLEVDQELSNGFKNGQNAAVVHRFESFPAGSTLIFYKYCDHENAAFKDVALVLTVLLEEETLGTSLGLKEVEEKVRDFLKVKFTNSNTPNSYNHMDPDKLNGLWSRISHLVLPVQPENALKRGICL

Row | Structure (SMILES) | composite z-score [1] | z-score [2] | composite z-score [3] | composite z-score [4] | composite z-score [5] | composite z-score [6] | composite z-score [7] | composite z-score [8] | composite z-score [9] | composite z-score [10] | composite z-score (Albumin (Bos taurus)) | composite Z-score [11] | composite z-score [12] | composite z-score [13] | composite z-score [14] | composite z-score [15] | composite z-score [16] | composite z-score (Sam68 (KHDRBS1)) | composite z-score [17] | composite z-score [18]
1 | Cc1ccc(S[C@]2(C(=O)O)CC(=O)N(Cc3cc(C(F)(F)F)cc(C(F)(F)F)c3)[C@@H]2c2ccc(CO)cc2)cc1 | -0.0234 | -0.0295 | -2.28 | -0.743 | 0.168 | -0.226 | -0.0483 | -0.0733 | -0.155 | -0.876 | -1.78 | -0.483 (inactive) | -0.512 | -0.154 | 0.65 | 1.23 | 0.549 | -0.25 | -2.37 | -1.24
2 | O=C1c2ccccc2[C@](Cc2ccccc2I)(C(=O)NCC(F)(F)F)[C@H](c2ccc(CO)cc2)N1C1CCCCC1 | 1.27 | -1.21 | 0.133 | 1.53 | 0.486 | -0.0405 | 0.0611 | 0.128 | -0.229 | 1.51 | 0.689 | 0.328 (inactive) | -0.0026 | -0.0956 | 0.729 | 2.31 | 0.326 | 1.31 | 0.227 | 1.16
3 | CCOC(=O)C1CCCCN1 (stereo not given) | 0.728 | 0.417 | 0.4 | -0.178 | -0.483 | 0.312 | 0.444 | 0.144 | 0.488 | 0.54 | 0.351 | 0.104 (inactive) | 0.77 | 0.435 | 0.175 | 0.437 | 0.471 | 0.983 | 0.47 | 0.562
4 | C=CCNC(=O)[C@H]1[C@@H]2C(=O)O[C@@H](c3ccccc3)[C@@H](c3ccccc3)N2[C@@H](c2ccc(O)cc2)[C@]12C(=O)N(C(=O)OCCOC)c1ccccc12 | 1.42 | -0.585 | 0.18 | 0.763 | -0.0816 | -0.0573 | -0.331 | -0.206 | 0.793 | 0.712 | 0.299 | 0.255 (inactive) | -0.091 | 0.0487 | 0.385 | 2.18 | 0.701 | 1.17 | 0.0889 | 0.745
5 | CC1=C([C@H](O)CCc2ccccc2)[C@H](CO)[C@@H]2C(=O)N(C)C(=O)[C@@H]2C1 | 0.305 | -0.581 | 0.392 | 0.489 | -0.905 | -0.197 | -0.262 | -0.416 | 0.185 | 0.224 | 0.361 | -0.297 (inactive) | 0.0313 | 0.0592 | 0.125 | 0.58 | 0.244 | 0.535 | 0.557 | 0.476
6 | O=C(NCC(F)(F)F)[C@@H]1c2ccccc2C(=O)N(Cc2cc(F)cc(C(F)(F)F)c2)[C@H]1c1ccc(CO)cc1 | 0.463 | -0.661 | -1.53 | 0.152 | 0.712 | -0.096 | -0.0709 | -0.074 | -0.468 | -0.758 | -0.463 | 0.57 (inactive) | -0.355 | -0.0644 | 0.295 | 0.837 | -0.0879 | -0.639 | -1.11 | -0.236
7 | CCOC(=O)C1=CC[C@@H](c2ccccc2C(F)(F)F)N(S(=O)(=O)c2ccc(C)cc2)[C@H]1c1ccc(C#N)cc1 | 0.325 | 0.65 | 0.327 | 1.63 | 0.697 | -0.0152 | -0.283 | -0.301 | 0.408 | 0.969 | 0.733 | -0.554 (inactive) | 0.223 | -0.0211 | 0.675 | 0.791 | 1.25 | 0.892 | 0.475 | 1.11
8 | O=C1O[C@@H](c2ccccc2)[C@@H](c2ccccc2)N2[C@@H](c3ccc(O)cc3)[C@]3(C(=O)Nc4ccc(C#CC5(O)CCCCCC5)cc43)[C@@H](C(=O)NC[C@H](O)c3ccccc3)[C@H]12 | 1.39 | -0.737 | -0.817 | 0.122 | 0.208 | -0.0276 | -0.138 | 0.0841 | 1.15 | 0.203 | 0.0697 | 0.2 (inactive) | -0.262 | -0.0984 | 0.547 | 1.05 | 0.632 | 0.686 | -0.703 | 0.221
9 | C=CCOC(=O)[C@H]1[C@@H]2C(=O)O[C@@H](c3ccccc3)[C@@H](c3ccccc3)N2[C@@H](c2ccc(OCCOC(=O)[C@@H]3C[C@@H]4C(=O)N[C@@H](CCCCN(C)C)C(=O)N4[C@@H]3c3ccc(O)cc3)cc2)[C@]12C(=O)Nc1ccccc12 | -0.541 | -2.88 | 1.08 | -1.35 | -1.07 | -0.124 | -0.0709 | -0.106 | 1.17 | -0.23 | -0.568 | 0.685 (inactive) | 0.137 | 0.0002 | 0.297 | 2.58 | 0.949 | 1.31 | 1.44 | 1.14
10 | COc1ccc([Si](C)(C)[C@@H]2[C@@H](CC(=O)N(CCO)Cc3ccccc3)O[C@]3(C(=O)N(Cc4cccc(N5CCOC5=O)c4)c4ccccc43)[C@H]2C)cc1 | -0.139 | -3.7 | 0.538 | -0.561 | -0.44 | -0.173 | -0.0011 | -0.237 | 0.861 | 1.2 | -0.256 | 1.28 (inactive) | -0.269 | -0.0993 | 0.596 | 1.22 | 0.766 | 1.3 | 0.647 | 1.08
